Experimental data: PubChem BioAssay
Values joined by “and” are separate entries in the source; they are usually repeats but may differ in a detail not shown here. Equal values may be shown once. For part of these data: Entries with a potency or affinity are not part of this list. Active and inactive are the calls of the source.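 Rule for the calls, unless noted: active = normalized viability below 100% at a tested concentration; inactive = the rest.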

What was measured:
[1] = polyglutamine-triggered caspase-3 activation inhibitors, cell-based (AID 1583); details: polyglutamine-induced caspase-3 activation, cell assay; stronger effect = higher value;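 tested at 10 µM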
[2] = suppressors of polyQ aggregation in yeast, 75Q-TubU reporter (AID 1593); details: Yeast 75Q polyglutamine aggregation reporter
[3] = rescue of polyQ-huntingtin neuronal dysfunction in worms, whole organism, C. elegans mechanosensory neurons, N-terminal huntingtin (AID 1599); details: touch response, stronger effect = higher value
[4] = inhibitors of mitochondrial cytochrome c release, biochemical, purified mitochondria (AID 1603); details: stronger effect = lower value;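 note: mouse liver mitochondria challenged with calcium chloride; signal normalized to the plate average as 100%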
[5] = inhibitors of polyQ protein aggregation (AID 1604); details: polyglutamine-induced protein aggregation inhibition assay; stronger effect = higher value; tested at 2.5 µM
[6] = enhancers of glutamate uptake in motor neurons, MN-1 cell line (AID 1612); details: MN-1 motor neuron cells, stronger effect = higher value;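 note: tested at 1 µM final; 0% = mean of DMSO vehicle wells on each plate; positive means more glutamate uptake than control and negative means less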
[7] = reducers of polyQ inclusions in PC12 cells, cell-based, NGF-treated PC12, GFPQ80 (AID 1614); details: PC12 NGF-treated GFP-polyQ80 inclusion reduction;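 note: lower means fewer inclusions and 0 means no inclusions at all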
[8] = suppressors of polyglutamine aggregation in yeast, 75Q-TubH (AID 1616); details: S. cerevisiae 75Q-TubH polyglutamine aggregation suppression; stronger effect = higher value
[9] = hESC survival regulators, cell-based (AID 493140; call rule not given here;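 note: cells exposed to compounds for four days before counting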); details: human embryonic stem cell survival screen; stronger effect = higher value
[10] = biological target: 6-phosphogluconate dehydrogenase, decarboxylating (Homo sapiens) (UniProt P52209); experiment: 6PGD enzyme inhibitors, primary screen, biochemical, human, recombinant enzyme, NADPH absorbance (AID 1159550;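 active = at least 20% inhibition of 6-phosphogluconate dehydrogenase activity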); details: recombinant 6PGD, NADPH absorbance 341 nm; at 10 µM; stronger effect = higher value
[11] = differential killing of epithelial or mesenchymal cells, primary screen, imaging, PC-3E GFP, TEM4-18 mCherry, co-culture (AID 1345086;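 active = compounds killing one labelled cell type while sparing the other, by normalised counts and ratio limits, not self-fluorescent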;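 for all read-outs here: cells exposed to compound for 72 h before imaging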;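 for red/green cell ratio (normalised): normalised mesenchymal count divided by normalised epithelial count so high means epithelial killing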); details: imaging cell counts, at 1 µM; for red/green cell ratio (normalised): actives lie on both sides, counts scaled to control wells, 1 = unselective
[12] = survival rescue of mitochondrial mutant cells in low glucose, primary screen, MELAS cybrids, Rieske KO mouse fibroblasts, CellTiter-Glo (AID 1508586;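 active = mean z-score across replicates of 1.96 or higher in either the MELAS or the Rieske mutant cell line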;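 note: z relative to plate mean and SD of compound and empty wells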)
[13] = biological target: NAD(+) hydrolase SARM1 (Homo sapiens) (UniProt Q6SZW1); experiment: SARM1 TIR NADase inhibitors, cell lysate, NAD-Glo luminescence (AID 1508614;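 active = compound whose remaining NAD level is above about 45 nM, limit read from the data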;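 note: higher remaining NAD means stronger inhibition of SARM1 NADase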); details: SAM-TIR HEK293T lysate NADase, at 1 µM, stronger effect = higher value
[14] = biological target: Mitogen-activated protein kinase 7 (Homo sapiens) (UniProt Q13164); experiment: ERK5 transactivation activators in reporter cells, primary screen, cell-based, HTS (AID 1508626;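 active = luciferase signal above three times the same-plate solvent-only control wells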;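 note: luciferase driven by Gal4-ERK5 fusion binding five Gal4 sites before minimal TATA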); details: HeLa Gal4-ERK5 transactivation, 18 h, at 5 µM, stronger effect = higher value
[15] = viability rescue of complex I mutant cybrids, primary screen, cell-based, galactose medium, ATP luminescence (AID 1645843;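 active = z-score of at least 1.8 in each of two replicates, scored against plate mean and spread of sample wells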;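 note: positive z means more ATP and so rescue of galactose-driven cybrid death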); details: complex I mutant cybrid cells, 72 h, stronger effect = higher value
[16] = circadian clock period modulators, cell-based, LOPAC library, luminescence reporter (AID 2774; call rule not given here;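 note: values are relative to mean of DMSO wells on each plate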); details: circadian reporter cells, at 7 µM, actives lie on both sides
[17] = liver-stage malaria parasite growth inhibition, primary screen, cell-based, HepG2, luciferase luminescence, HepG2 viability (AID 624349; in the data active = parasite load remaining mostly below about 12%, no sharp cut-off; inactive = mostly above about 10%;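 note: 100% = mean of DMSO negative control wells on the same plate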); details: P. berghei liver stage in HepG2, luciferase luminescence, concentration not given here; parasite load remaining: stronger effect = lower value; viability: measured here: HepG2 viability without parasites
[18] = sensitizers of A549 cells to miR-34 induction, primary screen, imaging, A549 dox-inducible miR-34, nuclei and caspase counts (AID 1347080;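 active = compounds whose cell count with miR-34 switched on is under 0.7 times the count with it off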); details: A549 miR-34 inducible, Hoechst nuclei count, 48 h
[19] = phospholipid biosynthesis inhibitors in animal cells, primary screen, cell-based, LOPAC library, screen 4 (AID 1347384; call rule not given here); details: phospholipid biosynthesis inhibition screen, at 10 µM
[20] = ovarian cancer cell viability with rucaparib, profiling panel, oncology-focused library, rucaparib conditional (AID 1508598); details: patient-derived ovarian cancer cells, CellTiter-Glo viability, 144 h, stronger effect = lower value
[21] = measured here: epithelial PC-3E GFP cell survival
[22] = measured here: mesenchymal TEM4-18 mCherry cell survival
[23] = MELAS cybrid survival, CellTiter-Glo 48 h, stronger effect = higher value
[24] = Rieske KO mouse fibroblast survival, CellTiter-Glo 72 h
[25] = stronger effect = lower value, cell number ratio, induced over uninduced
[26] = measured here: relative caspase fold change +Dox/-Dox
[27] = measured here: total cells with miR-34 induction, stronger effect = lower value
[28] = measured here: total cells without miR-34 induction

Chain of Mitogen-activated protein kinase 7 (Homo sapiens) (Q13164 whole entry, looked up, the tested form may be a part): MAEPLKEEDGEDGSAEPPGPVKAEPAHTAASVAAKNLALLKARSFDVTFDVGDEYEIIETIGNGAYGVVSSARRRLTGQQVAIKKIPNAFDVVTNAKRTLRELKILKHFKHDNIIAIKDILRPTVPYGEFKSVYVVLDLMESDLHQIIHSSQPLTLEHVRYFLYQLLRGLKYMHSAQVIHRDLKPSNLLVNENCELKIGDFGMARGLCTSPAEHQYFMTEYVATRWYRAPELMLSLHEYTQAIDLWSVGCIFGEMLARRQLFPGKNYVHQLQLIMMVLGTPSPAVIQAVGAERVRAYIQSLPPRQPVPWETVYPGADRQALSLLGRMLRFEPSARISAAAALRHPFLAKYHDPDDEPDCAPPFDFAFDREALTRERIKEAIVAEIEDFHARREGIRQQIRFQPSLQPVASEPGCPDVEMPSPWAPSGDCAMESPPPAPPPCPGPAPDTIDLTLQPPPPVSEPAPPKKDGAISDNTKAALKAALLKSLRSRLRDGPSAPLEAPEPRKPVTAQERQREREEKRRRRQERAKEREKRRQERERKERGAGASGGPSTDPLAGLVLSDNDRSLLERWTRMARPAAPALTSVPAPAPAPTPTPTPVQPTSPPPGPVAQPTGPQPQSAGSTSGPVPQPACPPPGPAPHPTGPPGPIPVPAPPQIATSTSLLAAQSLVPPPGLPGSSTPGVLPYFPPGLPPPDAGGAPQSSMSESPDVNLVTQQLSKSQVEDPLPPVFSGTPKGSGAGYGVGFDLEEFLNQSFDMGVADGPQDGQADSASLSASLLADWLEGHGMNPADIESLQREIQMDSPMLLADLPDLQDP
Chain of 6-phosphogluconate dehydrogenase, decarboxylating (Homo sapiens) (P52209 whole entry, looked up): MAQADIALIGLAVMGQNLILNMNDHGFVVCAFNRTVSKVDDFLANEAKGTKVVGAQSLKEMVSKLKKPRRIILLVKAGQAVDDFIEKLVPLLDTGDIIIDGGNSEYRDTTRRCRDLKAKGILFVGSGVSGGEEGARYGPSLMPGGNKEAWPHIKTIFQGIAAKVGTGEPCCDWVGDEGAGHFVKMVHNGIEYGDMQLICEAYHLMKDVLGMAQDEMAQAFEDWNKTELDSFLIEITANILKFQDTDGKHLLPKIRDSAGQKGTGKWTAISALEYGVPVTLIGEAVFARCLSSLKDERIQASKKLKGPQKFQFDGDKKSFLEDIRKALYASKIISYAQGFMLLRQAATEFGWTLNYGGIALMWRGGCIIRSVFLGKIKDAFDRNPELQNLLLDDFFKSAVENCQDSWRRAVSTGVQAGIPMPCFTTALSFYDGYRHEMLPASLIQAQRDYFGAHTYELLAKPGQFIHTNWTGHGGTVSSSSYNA
Chain of NAD(+) hydrolase SARM1 (Homo sapiens) (Q6SZW1 whole entry, looked up, the tested form may be a part): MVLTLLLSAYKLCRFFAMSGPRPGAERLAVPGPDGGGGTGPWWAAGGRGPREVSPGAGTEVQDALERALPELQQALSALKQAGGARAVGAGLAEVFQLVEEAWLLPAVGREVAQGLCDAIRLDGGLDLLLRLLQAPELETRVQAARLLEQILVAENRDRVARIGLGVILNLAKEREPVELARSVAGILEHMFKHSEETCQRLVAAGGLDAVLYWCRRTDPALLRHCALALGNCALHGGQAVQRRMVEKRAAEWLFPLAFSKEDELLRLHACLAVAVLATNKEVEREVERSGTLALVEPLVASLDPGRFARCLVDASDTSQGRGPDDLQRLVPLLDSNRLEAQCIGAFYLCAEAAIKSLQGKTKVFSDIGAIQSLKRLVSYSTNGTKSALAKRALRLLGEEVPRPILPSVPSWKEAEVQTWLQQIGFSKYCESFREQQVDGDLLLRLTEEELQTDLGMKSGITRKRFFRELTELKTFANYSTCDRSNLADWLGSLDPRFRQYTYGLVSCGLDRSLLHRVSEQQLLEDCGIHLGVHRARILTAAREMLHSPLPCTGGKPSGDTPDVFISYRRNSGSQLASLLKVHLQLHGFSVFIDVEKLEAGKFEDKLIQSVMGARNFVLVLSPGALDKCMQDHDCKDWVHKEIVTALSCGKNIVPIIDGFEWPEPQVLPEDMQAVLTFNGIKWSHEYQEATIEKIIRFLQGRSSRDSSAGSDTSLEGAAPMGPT

SMILES: Nc1ccc(S(=O)(=O)Nc2ncccn2)cc1
- inhibition [1]: -24.3%
- score [2]: 0.99
- rescue above control [3]: -2.17
- cytochrome c release ratio [4]: 1.47
- inhibition of aggregation [5]: 53.9%
- glutamate uptake change [6]: -2.67%
- inclusion score [7]: 2
- aggregation suppression score [8]: 0.995
- survival [9]: 31.2 (inactive)
- inhibition [10]: 5.23% (inactive)
- red/green cell ratio (normalised) [11]: 1.41 (inactive)
- normalised cell number [11, 21]: 0.84
- normalised cell number [11, 22]: 1.19
- z-score [12, 23]: -0.222 (inactive) and 0.26 (inactive) and -0.566 (inactive)
- z-score [12, 24]: 0.689 and 0.071 and -1.27
- remaining NAD [13]: 10 nM (inactive)
- luciferase signal [14]: 40 AU (inactive)
- z-score [15]: -0.065 (inactive)

SMILES: CCn1nc(C(=O)O)c(=O)c2cc3c(cc21)OCO3
- inhibition [1]: 20.5%
- score [2]: 0.7
- rescue above control [3]: 3.16
- cytochrome c release ratio [4]: 0.93
- inhibition of aggregation [5]: 18.2%
- glutamate uptake change [6]: -5.25%
- inclusion score [7]: 2
- aggregation suppression score [8]: 0.697
- period change [16]: 0.04 h (inactive)
- survival [9]: 2.42 (inactive)
- parasite load remaining [17]: 87.3% (inactive) and 66.8% (inactive)
- viability [17]: 99.6% and 76.9% and 91.7%
- inhibition [10]: 6.67% (inactive)
- red/green cell ratio (normalised) [11]: 1.25 (inactive)
- normalised cell number [11, 21]: 1.11
- normalised cell number [11, 22]: 1.38
- fold change [18, 25]: 0.983 (inactive) and 0.931 (inactive) and 0.893 (inactive)
- fold change [18, 26]: 1.81 and 0.999 and 1.16
- cell count [18, 27]: 10100 and 8650 and 10900
- cell count [18, 28]: 10300 and 9290 and 12200
- outcome [19]: inactive
- z-score [12, 23]: -0.474 (inactive)
- z-score [12, 24]: -0.663
- remaining NAD [13]: 10 nM (inactive)
- luciferase signal [14]: 32 AU (inactive)
- z-score [15]: 0.215 (inactive)

SMILES: O=C(CCc1ccc(O)cc1)c1c(O)cc(O)cc1O
- period change [16]: 0.135 h (inactive)
- inhibition [10]: 4.36% (inactive)
- red/green cell ratio (normalised) [11]: 1.14 (inactive)
- normalised cell number [11, 21]: 0.95
- normalised cell number [11, 22]: 1.08
- fold change [18, 25]: 1 (inactive) and 0.951 (inactive)
- fold change [18, 26]: 1.21 and 0.641
- cell count [18, 27]: 10100 and 9910
- cell count [18, 28]: 10100 and 10400
- outcome [19]: inactive
- z-score [12, 23]: -0.355 (inactive)
- z-score [12, 24]: 0.489
- viability ([20]; at 0.000305 µM, OCI-C5x cells, with rucaparib 10 µM, 100% = cells with rucaparib alone): 108% (inactive)
- viability ([20]; at 0.000305 µM, OCI-C5x cells, without rucaparib): 119% (inactive)
- viability ([20]; at 0.000305 µM, OCI-P5x cells, with rucaparib 20 µM, 100% = cells with rucaparib alone): 96.8% (active)
- viability ([20]; at 0.000305 µM, OCI-P5x cells, without rucaparib): 97% (active)
- viability ([20]; at 0.00122 µM, OCI-C5x cells, with rucaparib 10 µM, 100% = cells with rucaparib alone): 115% (inactive)
- viability ([20]; at 0.00122 µM, OCI-C5x cells, without rucaparib): 108% (inactive)
- viability ([20]; at 0.00122 µM, OCI-P5x cells, with rucaparib 20 µM, 100% = cells with rucaparib alone): 95.8% (active)
- viability ([20]; at 0.00122 µM, OCI-P5x cells, without rucaparib): 99.2% (active)
- viability ([20]; at 0.00488 µM, OCI-C5x cells, with rucaparib 10 µM, 100% = cells with rucaparib alone): 122% (inactive)
- viability ([20]; at 0.00488 µM, OCI-C5x cells, without rucaparib): 115% (inactive)
- viability ([20]; at 0.00488 µM, OCI-P5x cells, with rucaparib 20 µM, 100% = cells with rucaparib alone): 103% (inactive)
- viability ([20]; at 0.00488 µM, OCI-P5x cells, without rucaparib): 104% (inactive)
- viability ([20]; at 0.0195 µM, OCI-C5x cells, with rucaparib 10 µM, 100% = cells with rucaparib alone): 110% (inactive)
- viability ([20]; at 0.0195 µM, OCI-C5x cells, without rucaparib): 123% (inactive)
- viability ([20]; at 0.0195 µM, OCI-P5x cells, with rucaparib 20 µM, 100% = cells with rucaparib alone): 104% (inactive)
- viability ([20]; at 0.0195 µM, OCI-P5x cells, without rucaparib): 110% (inactive)
- viability ([20]; at 0.0781 µM, OCI-C5x cells, with rucaparib 10 µM, 100% = cells with rucaparib alone): 116% (inactive)
- viability ([20]; at 0.0781 µM, OCI-C5x cells, without rucaparib): 121% (inactive)
- viability ([20]; at 0.0781 µM, OCI-P5x cells, with rucaparib 20 µM, 100% = cells with rucaparib alone): 104% (inactive)
- viability ([20]; at 0.0781 µM, OCI-P5x cells, without rucaparib): 109% (inactive)
- viability ([20]; at 0.313 µM, OCI-C5x cells, with rucaparib 10 µM, 100% = cells with rucaparib alone): 115% (inactive)
- viability ([20]; at 0.313 µM, OCI-C5x cells, without rucaparib): 117% (inactive)
- viability ([20]; at 0.313 µM, OCI-P5x cells, with rucaparib 20 µM, 100% = cells with rucaparib alone): 109% (inactive)
- viability ([20]; at 0.313 µM, OCI-P5x cells, without rucaparib): 113% (inactive)
- viability ([20]; at 1.25 µM, OCI-C5x cells, with rucaparib 10 µM, 100% = cells with rucaparib alone): 105% (inactive)
- viability ([20]; at 1.25 µM, OCI-C5x cells, without rucaparib): 125% (inactive)
- viability ([20]; at 1.25 µM, OCI-P5x cells, with rucaparib 20 µM, 100% = cells with rucaparib alone): 97.8% (active)
- viability ([20]; at 1.25 µM, OCI-P5x cells, without rucaparib): 110% (inactive)
- viability ([20]; at 5 µM, OCI-C5x cells, with rucaparib 10 µM, 100% = cells with rucaparib alone): 109% (inactive)
- viability ([20]; at 5 µM, OCI-C5x cells, without rucaparib): 132% (inactive)
- viability ([20]; at 5 µM, OCI-P5x cells, with rucaparib 20 µM, 100% = cells with rucaparib alone): 108% (inactive)
- viability ([20]; at 5 µM, OCI-P5x cells, without rucaparib): 111% (inactive)
- luciferase signal [14]: 60 AU (inactive)
- z-score [15]: 1.71 (inactive)
